Mdm2 MdmX PPI – disrupts the human Mdm2-MdmX interaction | inhibition, % at 8 µM | SaOS-2 split-luciferase Mdm2/MdmX complementation, luminescence | O15151+Q00987 | 3% of 330,000 active;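 active means inhibition of at least 50% at 8 µM in the primary screen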
Gli-Sufu block – antagonists of Gli-Sufu signaling; 0.74% of 340,000 active; Sufu-KO-LIGHT fibroblasts, Gli luciferase reporter luminescence; AID 588413; inhibition, % at 5 µM;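 active means inhibition above about 55%, limit read from the data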
Shn3 3UTR inh – reduces Shn3 3'UTR luciferase signal in osteoblasts; Clone20 osteoblast Shn3 3'UTR firefly luciferase, 24 h; inhibition, % at 12.5 µM; 0.52% of 360,000 active; AID 588674;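 active means mean inhibition of at least 75% with every replicate also reaching 75%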
Jurkat NFkB inh – inhibitors of the PMA/ionomycin-induced NF-kB reporter in Jurkat cells; inhibition, % at 4 µM; PMA/ionomycin-induced NF-kB luciferase reporter, luminescence; AID 435003; 0.53% of 330,000 active; in the data active means inhibition above about 50%
697 NFkB inh – lowers PMA/ionomycin-induced NF-kB signal in 697 B cells; 697 B-cell NF-kB luciferase reporter, 16 h; inhibition, % at 4 µM; 0.33% of 330,000 active; in the data active means inhibition above about 35%
Numbers stand for hits; . = inactive; / = not tested or not shown. Shown are actives, neighbours in structure and some others; about 3.8% of the full set was active somewhere.

SMILES	Mdm2 MdmX PPI	Gli-Sufu block	Shn3 3UTR inh	Jurkat NFkB inh	697 NFkB inh
OC[C@@H]1CN(CCc2ccccc2)C[C@H](n2cnc3c(NCc4ccc(F)cc4)ncnc32)O1	/	/	.	/	/
Cc1cc(S(=O)(=O)c2ccc(Cl)cc2)nc(S(=O)(=O)c2ccc(Cl)cc2)c1C#N	/	/	90.8	/	/
C=C1C(=O)C23CCC4C(C)(C(=O)OC)CCCC4(C)C2CCC1(O)C3 (centres undefined)	/	.	96.0	/	/
O=C1C=CC(=O)c2c(O)c(N3CCN(CCOCCO)CC3)c(Br)c(O)c21	/	.	92.9	/	/
O=C(NC1CCCc2c1cnn2-c1ccccc1F)c1ccncc1 (centres undefined)	/	/	.	/	/
O=C(OCc1ccccc1)c1ccc(NCc2cc(O)ccc2O)cc1	/	.	98.5	/	/
CC(C)Cc1nnc(NC(=O)C2CCCN(C(=O)c3ccc(Cl)cc3)C2)s1 (centres undefined)	/	/	.	/	/
CCOc1ccc(NC(=O)CSc2nc(=O)n(Cc3cccnc3)c3c2CCC3)cc1	.	.	.	.	.
Cc1cccc(Nc2nc(NCc3ccco3)c3ccccc3n2)c1	/	81.6	88.4	/	/
Clc1ccc2c(N/N=C/c3cccc(Br)c3)ccnc2c1	/	.	.	/	/
COc1ccc(NC(=O)OCCn2c([N+](=O)[O-])cnc2C)cc1	.	.	.	.	.
N#Cc1nc(Nc2cc(F)cc(F)c2)c2ncn(CC(F)F)c2n1	.	.	.	.	.
COc1ccc(-c2cc(C(=O)NCc3ccco3)c3ccccc3n2)cc1OC	.	.	.	.	.
CC(=O)c1ccc(OCCCC(=O)Nc2ccc(S(=O)(=O)N3CCOCC3)cc2)cc1	.	.	.	.	.
S=C(c1ccc2c(c1)OCO2)N1CCN(c2cccc(Cl)c2)CC1	/	.	.	/	/
Cc1ccc(NC(=O)c2oc3ccccc3c2COC(C)C)cc1S(=O)(=O)N1CCOCC1	.	.	87.9	.	.
CC(C)C[C@H](N)c1nnc(S(=O)(=O)Cc2ccc(F)cc2)o1	.	.	90.2	.	.
O=C(C1=C[C@@H](c2ccc(C(F)(F)F)cc2)C[C@@H](OCc2ccc(CO)cc2)O1)N1CCN(Cc2ccccc2)CC1	.	.	.	.	.
CCCC(=O)NC(c1cccc([N+](=O)[O-])c1)c1ccc2cccnc2c1O (centres undefined)	/	/	87.5	/	/
CCc1ccc2cc3c(cc2n1)C(=O)c1ccccc1-3	/	/	.	/	/
COc1ccc(Cn2c(O)c(C=Nc3ccccc3C(=O)O)c3ccccc3c2=O)cc1	.	.	.	.	.
CCN(C(=O)COC(=O)c1c(C)nn(-c2ccccc2)c1C)C1CCS(=O)(=O)C1 (centres undefined)	.	.	.	.	.
COc1ccc2sc(-c3ccccc3OC)c(-c3ccc(OCCN4CCOCC4)cc3)c2c1	.	.	.	/	.
C[C@H](CO)N1C[C@H](C)[C@@H](CN(C)S(=O)(=O)c2ccc(Oc3ccccc3)nc2)OCc2cn(nn2)CCCC1=O	/	/	.	/	/
Cc1c(C(=O)Nc2cccc(C(F)(F)F)c2)oc2ccc(S(=O)(=O)N3CCOCC3)cc12	.	.	88.0	.	.
SMILES	Mdm2 MdmX PPI	Gli-Sufu block	Shn3 3UTR inh	Jurkat NFkB inh	697 NFkB inh
Cc1ccccc1NC(=O)CSc1nc2ccccc2c(=O)n1C	.	.	86.9	.	.
Cc1c(N/N=C(\C#N)C(=O)c2ccccc2)c(=O)n(-c2ccccc2)n1C	/	.	89.4	/	/
C=C[C@]1(C)C=C2C(=O)[C@@]3(O)OC(=O)[C@@]4(CCCC(C)(C)[C@H]34)[C@@]2(O)CC1	/	/	95.1	/	/
C#CCN(C)Cc1ccccc1	.	.	86.1	.	.
Cc1ccc(S(=O)(=O)Nc2cc(Cl)c(O)c3ncccc23)cc1	.	69.0	.	.	.
CN1C(=O)/C(=C\c2ccccc2F)Sc2ccc(C(=O)NC3CCN(Cc4ccccc4)CC3)cc21	.	.	.	.	.
O=C1N/C(=C/c2ccc(N3CCOCC3)o2)C(=O)N1c1ccccc1	/	.	91.6	/	/
Cc1cc(C(=O)N/N=C/c2cc(N=Nc3ccccc3)ccc2O)n[nH]1	/	.	86.7	/	/
Cc1cc2c(=Cc3ccc(N(C)C)cc3)c3ccccc3n2[n+]1C	/	83.3	.	/	/
CC[n+]1c(/C=C2\Sc3ccccc3N2C)ccc2cccc(C)c21	/	86.9	89.0	/	/
CCN1C(=O)[C@@H]2[C@H](C1=O)[C@@H]1CC(C(=O)OC)=C[C@@H](C(=O)OC)C3C1=C(C(=O)C3(CC)CC)[C@@H]2C (some centres undefined)	.	.	/	.	.
COc1ccc2[nH]c3c(NCCC4=CCCCC4)ncnc3c2c1	/	67.6	.	/	/
O=C(c1cc(S(=O)(=O)NCc2ccco2)ccc1Br)N1CCOCC1	.	.	.	.	.
COc1ccc(Cc2ccccc2C(=O)O)cc1	/	.	.	/	/
O=C(OCCN1C(=O)c2cccc3c(N4CCOCC4)ccc(c23)C1=O)c1ccccc1Cl	/	.	86.1	/	/
O=C1C=CC(=O)c2c(O)c(N3CCN(CCO)CC3)c(Cl)c(O)c21	/	.	98.8	/	/
CN(CC(=O)Nc1cccc(S(=O)(=O)N2CCOCC2)c1)CC(=O)Nc1ccc(Cl)c(C(F)(F)F)c1	.	.	88.1	.	.
CSc1nc(N2CCN(Cc3ccc4c(c3)OCO4)CC2)c2ccccc2n1	.	.	85.9	.	.
CN(C)c1ccc(C=c2c3cc(O)ccc3n3c2cc(-c2ccccc2)[n+]3C)cc1	/	71.8	.	/	/
NC1(C(=O)O)CSSC1	/	.	.	/	/
CCOC(=O)C(NC(=O)NCc1ccccc1OC)(OCC)C(F)(F)F (centres undefined)	.	.	.	.	.
Cc1nc(N2CCN(C(=O)c3ccco3)CC2)c2c3c(sc2n1)CC(C)CC3 (centres undefined)	.	79.2	91.7	.	.
Cc1ccc(C2(C)NC(=O)N(CC(=O)Nc3ccc(Cl)c(S(=O)(=O)N4CCCCC4)c3)C2=O)cc1 (centres undefined)	.	.	.	.	.
O=C1C(=C(c2ccccc2)N2CCOCC2)Cc2ccccc21	/	/	97.6	/	/
CC(C)(C)S(=O)(=O)N1Cc2cc(=O)n(Cc3ccccc3)c(CCO)c2[C@H]1CCO	/	.	.	/	/
SMILES	Mdm2 MdmX PPI	Gli-Sufu block	Shn3 3UTR inh	Jurkat NFkB inh	697 NFkB inh
CC(=O)c1cccc(NC(=S)NC2CCCCCCC2)c1	.	.	.	.	.
COc1cccc(/C=N/NC(=O)CNC(=O)/C=C\c2ccccc2)c1O	.	.	89.8	.	.
Cc1ccccc1OCc1nc2ccccc2c(=O)n1/N=C/c1c[nH]c2ccccc12	.	.	.	.	.
Cc1ccc(N=Nc2ccc(O)c3ncccc23)cc1	/	.	90.5	/	/
O=C(CSCc1cc(=O)n2nc(C3CC3)sc2n1)Nc1ccc(F)cc1	.	.	.	.	.
COc1ccc(C)cc1Nc1n[n+](-c2ccccc2)c(-c2ccc(N(C)C)cc2)s1	.	61.3	.	.	.
CCOC(=O)N1CCN(Cc2ccccn2)CC1	.	/	.	.	.
Cc1ccc(/C=C2\SC(=S)N(CCC(=O)NNC(=O)c3ccc(O)cc3)C2=O)cc1	.	.	.	.	.
CCCc1cc(=O)[nH]c(SCC(=O)N(C)C2CCCCC2)n1	.	.	.	.	.
C=C[C@]1(C)C=C2CC[C@H]3[C@@](C)(CCC[C@@]3(C)C(=O)O)[C@@H]2CC1	.	.	.	.	.
CCCNC(=O)C1(C)CCCN(C(=O)c2cccc(C#N)c2)C1 (centres undefined)	/	/	.	/	/

Source: PubChem (several laboratories)
